High-throughput results (PubChem)
Hits are enriched below; roughly 3% of the tested compounds scored in any of these assays.
PAFAH1B2 FP inh – PAFAH1B2 enzyme inhibitors, primary screen, biochemical, fluorescence polarization, human; Platelet-activating factor acetylhydrolase IB subunit alpha2 (Homo sapiens), P68402; recombinant PAFAH1B2, FP-rhodamine activity probe; inhibition, % at 3.39 µM; hit rate 1.2% among 340,000;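 active means inhibition above the mean of all tested compounds plus 3 SD, cut at about 24% in these data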;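 further: 0% = enzyme with DMSO and 100% = wells lacking PAFAH1B2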
Target sequence (P68402 whole entry, looked up): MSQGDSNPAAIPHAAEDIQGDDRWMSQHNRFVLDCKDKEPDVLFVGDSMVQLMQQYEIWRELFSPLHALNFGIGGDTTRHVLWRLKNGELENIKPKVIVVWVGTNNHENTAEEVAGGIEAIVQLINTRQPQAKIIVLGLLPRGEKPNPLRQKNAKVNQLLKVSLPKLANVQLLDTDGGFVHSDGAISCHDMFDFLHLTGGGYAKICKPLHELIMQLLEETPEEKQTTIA
PAFAH2 inh – PAFAH2 enzyme inhibitors, primary screen, biochemical, fluorescence polarization, human; hit rate 0.99% among 340,000; inhibition, % at 3.39 µM; recombinant PAFAH2, FP-rhodamine activity probe; Platelet-activating factor acetylhydrolase 2, cytoplasmic (Homo sapiens), Q99487;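 active means inhibition above the mean over all tested compounds plus 3 SD, cut at about 30% in these data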;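 further: inhibitors block probe labeling of enzyme so polarization drops; 0% = enzyme with DMSO and 100% = wells lacking PAFAH2 protein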
pPAFAH FP inh – pPAFAH enzyme inhibitors, primary screen, biochemical, fluorescence polarization, human; hit rate 1.5% among 330,000; recombinant pPAFAH, FP-rhodamine probe fluorescence polarization; Platelet-activating factor acetylhydrolase (Homo sapiens), Q13093; inhibition, % at 3.39 µM;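 active means inhibition above the mean inhibition across the screen plus 3 SD, cut at about 25% in these data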;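 further: inhibitors block binding of the rhodamine activity-based probe so polarization drops; 0% = enzyme with DMSO and 100% = wells lacking pPAFAH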
ATG4B inhibitor – ATG4B protease inhibitors, primary screen, biochemical, fluorescence, uHTS; Cysteine protease ATG4B (Homo sapiens), Q9Y4P1; ATG4B cleavage of LC3-PLA2, NBD-HPC fluorescence, 1 h; inhibition, % at 8.33 µM; hit rate 0.51% among 340,000; in the data active means inhibition above about 40%
Target sequence (Q9Y4P1 whole entry, looked up): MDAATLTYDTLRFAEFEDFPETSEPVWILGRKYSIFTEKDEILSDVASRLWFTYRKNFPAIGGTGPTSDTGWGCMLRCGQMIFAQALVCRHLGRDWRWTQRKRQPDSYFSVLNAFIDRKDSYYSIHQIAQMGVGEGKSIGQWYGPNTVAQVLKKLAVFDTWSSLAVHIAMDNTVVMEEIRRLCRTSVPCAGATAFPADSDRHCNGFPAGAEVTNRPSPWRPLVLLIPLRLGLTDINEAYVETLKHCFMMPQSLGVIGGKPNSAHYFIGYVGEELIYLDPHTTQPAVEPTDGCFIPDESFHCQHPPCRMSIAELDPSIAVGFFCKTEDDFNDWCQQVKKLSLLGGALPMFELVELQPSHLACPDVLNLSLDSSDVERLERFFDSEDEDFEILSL
DAGLB inh – DAGLB lipase inhibitors, primary screen, biochemical, fluorescence, HTS | HEK293T DAGLB membrane lysate, EnzChek fluorogenic substrate | inhibition, % at 5.17 µM | hit rate 0.059% among 340,000 | AID 504411, 2011; in the data active means inhibition above about 34%;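 further: 0% = enzyme with vehicle and 100% = wells lacking enzyme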
PAFAH1B3 inh – PAFAH1B3 enzyme inhibitors, primary screen, biochemical, fluorescence polarization, human; Platelet-activating factor acetylhydrolase IB subunit alpha1 (Homo sapiens), Q15102; recombinant PAFAH1B3, FP-rhodamine probe; inhibition, % at 3.39 µM; hit rate 0.28% among 340,000; AID 492972, 2010;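 active means inhibition above the screen-wide average of all tested compounds plus 3 SD, cut at about 25% in these data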;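 further: 0% = enzyme with DMSO only and 100% = wells lacking PAFAH1B3 protein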
PAFAH2 FP conf – PAFAH2 enzyme inhibitors, confirmation, biochemical, fluorescence polarization, human; shares compounds with PAFAH2 inh; recombinant PAFAH2, FP-rhodamine activity probe; inhibition, % at 3.39 µM; hit rate 65% among 2,300; AID 493030, 2011;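 active means mean inhibition over three repeats above a set limit taken from the earlier primary screen, cut at about 30% in these data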;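 further: inhibitor blocks binding of rhodamine activity probe so polarization falls; 0% = enzyme with DMSO and 100% = wells lacking PAFAH2 protein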
* hit, by the source's call; x = no result given.

SMILES	PAFAH1B2 FP inh	PAFAH2 inh	pPAFAH FP inh	ATG4B inhibitor	DAGLB inh	PAFAH1B3 inh	PAFAH2 FP conf
Cc1cc(C(=O)OCC(=O)Nc2cccc(S(=O)(=O)N3CCOCC3)c2)c(C)o1	-4	36*	7	-4	-1	2	27
Cc1ccc(C(=O)OCC(=O)NC2CCCC2)cc1	5	82*	22	-4	1	0	76*
COc1ccccc1C(=O)NC(=O)COC(=O)C1(C)CC1(Cl)Cl (stereo not drawn)	4	3	-1	1	-2	5	x
N#CC1(NC(=O)COC(=O)c2ccccc2[N+](=O)[O-])CCCCC1	2	69*	10	-1	0	4	74*
Cc1ccc(S(=O)(=O)/N=C2/NC(=O)/C(=C/c3ccc(Br)o3)S2)cc1	-5	-3	-6	39	11	-1	x
CC1(C)CC(=O)C/C(=N/NC(=O)COc2ccc3ccccc3c2Br)C1	9	30*	8	-11	3	4	16
CC(C)(C)C(=O)OC/C(N)=N/OC(=O)c1ccccc1	4	44*	7	4	1	12	71*
COc1cc(CCC(=O)OCC(=O)NC2CCCC(C)C2C)cc(OC)c1OC (stereo not drawn)	-1	4	7	-10	-2	6	x
COc1ccc(N2CCN(C(=O)CCNS(=O)(=O)c3ccccc3)CC2)cc1	0	4	3	-10	4	-3	x
Cc1cc(C(=O)OCC(=O)NC2CCCC(C)C2C)c(C)o1 (stereo not drawn)	5	82*	12	-1	-3	5	67*
O=C(COC(=O)/C=C/c1ccc2c(c1)OCO2)NC1CC1	5	56*	5	-2	0	-5	41*
O=c1oc(CCCO)cc2ccc(/C=C/c3cccc([N+](=O)[O-])c3)cc12	-17	-28	-8	-19	6	-27	x
COc1cccc(N/N=C/c2cccc(Br)c2O)c1	7	29	8	1	1	6	x
CC1(C(=O)OCC(=O)Nc2ccccc2)CC1(Cl)Cl (stereo not drawn)	1	56*	4	5	-5	2	51*
O=C(COC(=O)c1ccc([N+](=O)[O-])o1)NC1CCCCC1	8	29	12	-14	0	15	x
O=C(COC(=O)/C=C/c1ccc(S(=O)(=O)N2CCOCC2)cc1)Nc1ccc(F)c(F)c1F	4	33*	5	-1	0	3	34*
CC1CCCC(NC(=O)COC(=O)/C=C/c2ccc(F)cc2)C1C (stereo not drawn)	0	65*	8	-7	-1	5	69*
COc1cc(NC(=O)Cc2cccc3ccccc23)c(C(=O)O)cc1OC	7	60*	8	-3	1	16	40*
N#Cc1ccccc1NC(=O)COC(=O)c1c[nH]c2ccccc12	-4	69*	x	6	-1	-5	67*
CCCC(C)NC(=O)c1c2c(nc3ccccc13)CCC2 (stereo not drawn)	0	3	4	9	1	8	x
O=c1cc(C(F)(F)F)nc(SCc2cccc3ccccc23)[nH]1	9	51*	3	36	16	3	31*
O=C(COC(=O)c1ccc2ncsc2c1)Nc1cccc(Cl)c1	-3	92*	-6	5	-7	-3	77*
CCCCc1ccc(-c2csc(/C(C#N)=C\c3ccc(C)o3)n2)cc1	-3	-8	10	8	4	-9	x
CC(=O)c1ccc(NC(=O)COC(=O)c2c[nH]c3ccccc23)cc1	-10	45*	-4	-30	1	21	29
O=C(COC(=O)c1ccccc1C(=O)c1ccccc1)NCc1ccc(F)cc1	1	43*	3	2	-3	5	36*
SMILES	PAFAH1B2 FP inh	PAFAH2 inh	pPAFAH FP inh	ATG4B inhibitor	DAGLB inh	PAFAH1B3 inh	PAFAH2 FP conf
COc1ccc(/C=C/C(=O)OCC(=O)Nc2ccc(Cl)cn2)cc1	5	20	2	-3	2	4	x
CC(=O)Nc1ccc(NC2=CC(=O)c3ccccc3C2=O)cc1	2	4	5	-1	8	12	x
CC(C)(C)N/N=C1\CC(c2ccccc2)Oc2ccccc21 (stereo not drawn)	1	0	2	4	-12	2	x
CC(=O)c1cccc(NC(=O)COC(=O)c2ccccc2C)c1	5	63*	5	7	0	-4	62*
CC(C)C(=O)NC(=O)COC(=O)/C=C/c1cccs1	2	53*	5	-4	0	7	42*
CCCc1c(C(=O)N/N=C/c2ccoc2)nnn1-c1nonc1N	x	x	x	x	0	x	x
COc1ccc(/C=C2\SC(=O)N(CC(=O)NC3CCS(=O)(=O)C3)C2=O)cc1 (stereo not drawn)	3	6	3	12	2	-1	x
Cc1ccccc1CN(C)C(=O)COC(=O)c1ccc2[nH]c(C)c(C)c2c1	1	51*	1	21	0	14	31*
COc1cc(/C=C/C(=O)OCC(=O)Nc2ccc3c(c2)OCO3)ccc1O	-1	82*	5	-9	-2	3	74*
O=C(CN1C(=O)S/C(=C\c2ccccc2)C1=O)Nc1cc([N+](=O)[O-])ccc1O	16	57*	24	6	13	15	43*
O=C(COC(=O)c1ccc(Br)cc1)NCc1ccccc1	1	31*	11	-2	-5	8	25
O=C(O)c1ccccc1C(=O)Nc1ccc(S(=O)(=O)Nc2ccc(F)cc2)cc1	5	0	21	6	-3	-4	x
Cc1ccc(COc2ccsc2C(=O)NNC(N)=S)cc1	x	x	-4	1	x	x	x
O=C(COC(=O)c1ccccc1C(=O)c1ccccc1)NCCc1ccc(Cl)cc1Cl	3	71*	13	12	-4	7	58*
Cc1ccccc1NC(=O)NCCCCc1ccccc1	1	1	4	2	-1	9	x
CCSc1nnc(NC(=O)CSc2c(Cl)cccc2Cl)s1	7	50*	13	-2	-1	2	42*
